Results reported in the supplement of paper PMC10849652.
Targets with a hit are over-represented here; the source holds about 7,900 in all. About 0.6% of all pairs of compound and target were hits. A number with no mark means an inactive call.

Experiments:
Assay in all cases: log2 fold change, soluble protein after heating vs DMSO (PISA); higher = thermal stabilisation; K562 cells, 10 uM, 30 min; active = over 0.2 and 3.5 SD of the protein, either way, in both replicates (recomputed)
[1] = compound: CC1=C(C=C(C=C1)NC(=O)C2=CC(=CC=C2)C(C)(C)C#N)NC3=CC4=C(C=C3)N=CN(C4=O)C
Summary of the method: (§1)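 K562 cells (2×10^6 cells/mL) were treated with 10 μM compound for 30 min, and aliquots were heated for 3 min over 48°C-58°C. Pooled aliquots were extracted in PBS with 0.5% NP-40 at 4°C, and the supernatant after 21,000xg for 90 min was measured by TMTpro 16plex LC-MS/MS with channel sums equalised. Reported thermal stability, relative to control samples and from duplicates, is a log2 fold change.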

[2] = compound: CC1=C(C=C(C=C1)NC(=O)C2=CC(=CC=C2)N(C)C)NC(=O)C3=CC=C(C=C3)O
Summary of the method: as §1

[3] = compound: CC1=CC=C(C=C1)SC2=C3C=C(SC3=CN=C2)C(=O)N
Summary of the method: as §1

[4] = compound: CC1=NC(=CC=C1)C2=C(N=C(N2)C(C)(C)C)C3=CC4=NC=CN=C4C=C3
Summary of the method: as §1

[5] = compound: CCCCN(Cc1ccc(C(=O)NO)cc1)C(=O)Nc1ccccc1 [Nexturastat A]
Summary of the method: as §1

[6] = compound: CCCS(=O)(=O)Nc1ccc(F)c(C(=O)c2c[nH]c3ncc(-c4ccc(Cl)cc4)cc23)c1F [vemurafenib]
Summary of the method: as §1

[7] = compound: CCCS(=O)(=O)Nc1ccc(F)c(C(=O)c2c[nH]c3ncc(Cl)cc23)c1F
Summary of the method: as §1

[8] = compound: CCCc1cc(C)[nH]c(=O)c1CNC(=O)c1cc(-c2ccnc(N3CCN(C)CC3)c2)cc2c1cnn2C(C)C
Summary of the method: as §1

[9] = compound: CCN(CC)Cc1ccc2cc(COC(=O)Nc3ccc(C(=O)NO)cc3)ccc2c1 [givinostat]
Summary of the method: as §1

[10] = compound: CCN(CCCOc1ccc2c(Nc3cc(CC(=O)Nc4cccc(F)c4)[nH]n3)ncnc2c1)CCOP(=O)(O)O [barasertib]
Summary of the method: as §1

Sequence of UniProt P54922 (P54922 whole entry, looked up): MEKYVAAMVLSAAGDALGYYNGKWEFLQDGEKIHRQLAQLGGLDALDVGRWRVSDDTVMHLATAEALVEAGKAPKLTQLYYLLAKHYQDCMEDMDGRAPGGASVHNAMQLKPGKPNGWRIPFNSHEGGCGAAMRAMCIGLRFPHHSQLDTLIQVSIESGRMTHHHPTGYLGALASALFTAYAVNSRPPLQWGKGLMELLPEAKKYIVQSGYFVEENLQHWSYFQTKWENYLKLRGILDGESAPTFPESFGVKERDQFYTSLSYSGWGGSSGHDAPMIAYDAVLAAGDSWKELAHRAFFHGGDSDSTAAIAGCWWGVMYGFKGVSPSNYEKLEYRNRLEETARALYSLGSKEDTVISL
Sequence of UniProt Q10589 (Q10589 whole entry, looked up): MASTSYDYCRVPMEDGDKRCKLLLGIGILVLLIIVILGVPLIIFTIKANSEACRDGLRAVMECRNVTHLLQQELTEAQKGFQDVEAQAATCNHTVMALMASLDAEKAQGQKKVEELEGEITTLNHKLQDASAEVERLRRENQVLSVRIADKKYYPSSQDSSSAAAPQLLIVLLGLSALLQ
Sequence of UniProt Q9UKG1 (Q9UKG1 whole entry, looked up): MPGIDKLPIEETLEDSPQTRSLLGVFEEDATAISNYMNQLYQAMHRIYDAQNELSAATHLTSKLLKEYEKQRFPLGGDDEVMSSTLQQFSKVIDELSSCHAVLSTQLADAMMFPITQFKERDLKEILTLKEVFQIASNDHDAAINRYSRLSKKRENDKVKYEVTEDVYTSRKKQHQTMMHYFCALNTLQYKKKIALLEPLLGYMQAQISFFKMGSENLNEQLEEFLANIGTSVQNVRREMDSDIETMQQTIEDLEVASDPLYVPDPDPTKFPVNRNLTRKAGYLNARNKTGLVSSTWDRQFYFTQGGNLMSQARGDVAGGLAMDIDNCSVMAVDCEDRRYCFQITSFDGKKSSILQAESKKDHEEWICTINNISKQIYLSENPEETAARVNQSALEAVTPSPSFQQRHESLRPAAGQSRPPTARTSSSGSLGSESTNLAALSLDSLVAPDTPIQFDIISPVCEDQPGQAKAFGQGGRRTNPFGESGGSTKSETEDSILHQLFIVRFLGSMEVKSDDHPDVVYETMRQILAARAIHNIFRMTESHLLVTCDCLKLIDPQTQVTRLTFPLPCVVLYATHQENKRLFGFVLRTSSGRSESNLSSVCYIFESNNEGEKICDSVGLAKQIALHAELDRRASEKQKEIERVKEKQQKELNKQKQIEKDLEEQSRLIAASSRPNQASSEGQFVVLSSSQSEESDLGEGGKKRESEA
Sequence of UniProt Q8N6D5 (Q8N6D5 whole entry, looked up): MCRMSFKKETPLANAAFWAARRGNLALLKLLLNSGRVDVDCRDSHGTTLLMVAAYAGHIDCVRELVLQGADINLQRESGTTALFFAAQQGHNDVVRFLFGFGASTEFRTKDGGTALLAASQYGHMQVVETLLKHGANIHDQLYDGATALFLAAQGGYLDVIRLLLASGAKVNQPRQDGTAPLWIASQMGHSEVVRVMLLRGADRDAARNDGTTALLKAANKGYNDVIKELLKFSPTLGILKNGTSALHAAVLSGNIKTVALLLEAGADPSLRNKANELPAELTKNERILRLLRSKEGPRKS
Sequence of UniProt Q15057 (Q15057 whole entry, looked up): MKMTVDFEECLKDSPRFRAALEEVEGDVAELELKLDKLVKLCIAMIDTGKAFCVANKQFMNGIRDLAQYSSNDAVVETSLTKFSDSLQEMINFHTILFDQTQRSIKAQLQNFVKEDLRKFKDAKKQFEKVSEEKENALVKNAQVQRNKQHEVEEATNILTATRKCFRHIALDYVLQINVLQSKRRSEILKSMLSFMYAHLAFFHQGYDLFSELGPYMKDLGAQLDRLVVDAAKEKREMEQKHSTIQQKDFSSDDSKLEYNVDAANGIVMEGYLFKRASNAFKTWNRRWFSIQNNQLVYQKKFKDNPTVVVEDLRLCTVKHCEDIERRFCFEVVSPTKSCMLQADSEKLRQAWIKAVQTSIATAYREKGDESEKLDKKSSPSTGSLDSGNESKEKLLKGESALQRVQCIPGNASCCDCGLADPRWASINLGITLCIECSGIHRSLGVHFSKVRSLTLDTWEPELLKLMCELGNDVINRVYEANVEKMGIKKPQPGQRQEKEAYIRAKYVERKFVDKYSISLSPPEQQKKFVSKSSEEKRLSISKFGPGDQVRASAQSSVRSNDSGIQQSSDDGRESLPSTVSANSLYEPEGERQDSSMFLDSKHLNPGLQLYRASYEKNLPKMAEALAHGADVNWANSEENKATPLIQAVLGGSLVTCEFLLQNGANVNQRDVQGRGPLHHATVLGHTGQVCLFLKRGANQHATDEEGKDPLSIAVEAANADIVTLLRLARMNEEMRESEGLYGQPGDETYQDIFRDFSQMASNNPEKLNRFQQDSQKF
Sequence of UniProt Q9Y673 (Q9Y673 whole entry, looked up): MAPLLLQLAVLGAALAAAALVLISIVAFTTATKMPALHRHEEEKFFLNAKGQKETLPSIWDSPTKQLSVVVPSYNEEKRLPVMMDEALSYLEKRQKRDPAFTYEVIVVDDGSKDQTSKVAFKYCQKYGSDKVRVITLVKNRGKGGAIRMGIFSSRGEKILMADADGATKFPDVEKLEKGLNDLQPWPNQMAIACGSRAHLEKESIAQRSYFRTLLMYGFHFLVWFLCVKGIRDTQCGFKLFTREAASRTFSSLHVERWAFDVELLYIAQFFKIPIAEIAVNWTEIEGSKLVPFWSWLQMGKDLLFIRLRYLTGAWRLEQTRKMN
Sequence of UniProt Q9UQB8 (Q9UQB8 whole entry, looked up): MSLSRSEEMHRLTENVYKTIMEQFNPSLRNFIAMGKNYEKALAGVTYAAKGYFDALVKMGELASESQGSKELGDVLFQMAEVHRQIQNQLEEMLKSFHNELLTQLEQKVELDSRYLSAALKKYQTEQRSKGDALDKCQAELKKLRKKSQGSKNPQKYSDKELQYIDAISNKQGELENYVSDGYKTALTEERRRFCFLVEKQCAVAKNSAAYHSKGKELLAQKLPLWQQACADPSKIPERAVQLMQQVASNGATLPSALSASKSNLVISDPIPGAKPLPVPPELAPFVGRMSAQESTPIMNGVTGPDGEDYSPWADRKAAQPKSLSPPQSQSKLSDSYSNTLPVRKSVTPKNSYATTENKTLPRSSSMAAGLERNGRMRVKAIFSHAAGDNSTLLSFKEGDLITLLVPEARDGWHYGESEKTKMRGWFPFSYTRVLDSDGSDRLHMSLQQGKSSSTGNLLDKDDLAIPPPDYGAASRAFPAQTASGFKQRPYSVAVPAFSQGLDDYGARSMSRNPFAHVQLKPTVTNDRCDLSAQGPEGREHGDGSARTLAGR
Sequence of UniProt O94973 (O94973 whole entry, looked up): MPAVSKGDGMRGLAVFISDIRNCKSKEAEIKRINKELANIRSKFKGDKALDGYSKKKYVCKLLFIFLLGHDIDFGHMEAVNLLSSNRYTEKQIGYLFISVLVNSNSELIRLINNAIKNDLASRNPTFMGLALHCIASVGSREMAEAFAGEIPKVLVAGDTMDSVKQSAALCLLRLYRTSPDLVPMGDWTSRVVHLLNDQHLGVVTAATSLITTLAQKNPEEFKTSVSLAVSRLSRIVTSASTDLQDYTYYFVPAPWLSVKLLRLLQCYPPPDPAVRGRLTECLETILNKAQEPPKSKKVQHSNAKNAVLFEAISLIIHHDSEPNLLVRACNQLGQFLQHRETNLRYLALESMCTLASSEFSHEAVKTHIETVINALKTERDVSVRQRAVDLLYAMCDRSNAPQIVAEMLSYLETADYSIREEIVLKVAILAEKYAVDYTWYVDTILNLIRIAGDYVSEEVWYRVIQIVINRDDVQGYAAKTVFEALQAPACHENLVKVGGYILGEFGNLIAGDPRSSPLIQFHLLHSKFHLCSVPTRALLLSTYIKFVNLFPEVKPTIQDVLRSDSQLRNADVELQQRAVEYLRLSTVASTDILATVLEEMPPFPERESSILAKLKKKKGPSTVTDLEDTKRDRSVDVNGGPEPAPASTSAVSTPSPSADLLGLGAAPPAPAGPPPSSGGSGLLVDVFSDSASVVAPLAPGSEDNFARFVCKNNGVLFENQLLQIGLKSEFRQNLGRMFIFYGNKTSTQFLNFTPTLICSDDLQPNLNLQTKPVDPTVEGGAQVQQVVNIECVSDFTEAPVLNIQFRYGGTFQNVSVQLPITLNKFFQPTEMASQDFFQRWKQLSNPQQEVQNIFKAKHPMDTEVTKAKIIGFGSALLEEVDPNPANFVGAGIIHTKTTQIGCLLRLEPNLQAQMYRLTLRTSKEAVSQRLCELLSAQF
Sequence of UniProt P10398 (P10398 whole entry, looked up): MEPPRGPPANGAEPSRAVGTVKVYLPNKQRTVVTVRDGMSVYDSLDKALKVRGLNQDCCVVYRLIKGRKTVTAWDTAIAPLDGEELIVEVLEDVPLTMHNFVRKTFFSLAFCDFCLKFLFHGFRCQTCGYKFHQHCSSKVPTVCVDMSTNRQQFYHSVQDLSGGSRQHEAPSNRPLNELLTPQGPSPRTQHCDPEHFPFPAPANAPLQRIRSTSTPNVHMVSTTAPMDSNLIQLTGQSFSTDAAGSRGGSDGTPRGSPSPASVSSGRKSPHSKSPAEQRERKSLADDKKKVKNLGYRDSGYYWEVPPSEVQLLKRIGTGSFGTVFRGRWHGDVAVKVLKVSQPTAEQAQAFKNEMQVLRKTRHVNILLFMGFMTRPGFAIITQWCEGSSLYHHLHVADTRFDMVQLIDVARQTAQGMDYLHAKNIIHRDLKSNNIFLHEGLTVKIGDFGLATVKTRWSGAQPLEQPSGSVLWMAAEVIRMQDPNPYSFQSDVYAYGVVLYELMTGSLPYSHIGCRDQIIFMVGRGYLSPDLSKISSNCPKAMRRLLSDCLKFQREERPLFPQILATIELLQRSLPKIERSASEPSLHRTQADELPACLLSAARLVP
Sequence of UniProt P56385 (P56385 whole entry, looked up): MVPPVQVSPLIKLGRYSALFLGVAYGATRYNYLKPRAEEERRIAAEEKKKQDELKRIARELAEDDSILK
Sequence of UniProt Q8WUW1 (Q8WUW1 whole entry, looked up): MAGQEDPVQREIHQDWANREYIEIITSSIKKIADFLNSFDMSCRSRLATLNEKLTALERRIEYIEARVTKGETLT

Target	log2 fold change [1]	log2 fold change [2]	log2 fold change [3]	log2 fold change [4]	log2 fold change [5]	log2 fold change [6]	log2 fold change [7]	log2 fold change [8]	log2 fold change [9]	log2 fold change [10]
ALG3 (UniProt Q92685)	0.108	0.002	0.113	0.376 (active)	0.008	-0.076	0.123	-0.079	-0.09	0
AP2A2 isoform 2 (UniProt O94973)	0.084	0	0.01	0.049	0.004	-0.008	0.002	0.038	0.003	0.002
AP2S1 (UniProt P53680)	0.009	-0.028	-0.036	0.037	-0.038	0.002	0.03	0.007	-0.015	-0.034
AGRN (UniProt O00468)	-0.089	-0.294	-0.031	0.014	-0.051	-0.025	-0.072	0.024	-0.011	0.011
ATAD3B (UniProt Q5T9A4)	-0.07	-0.022	0.003	-0.009	0.236	-0.024	0.042	0.058	0.05	-0.019
APPL1 (UniProt Q9UKG1)	0.012	0.008	0.035	0.015	-0.032	0.066	0.017	-0.033	0.039	0.02
AP2A1 (UniProt O95782)	0.024	-0.016	0.004	0.084	0.048	0.009	0.03	-0.003	0.008	-0.028
ADPRH (UniProt P54922)	0.014	-0.008	-0.002	-0.134	0.015	0.071	-0.037	-0.005	0.025	-0.036
ATP6AP1 (UniProt Q15904)	0.009	-0.025	0.004	-0.027	0.114	-0.003	-0.018	-0.009	0.038	0.016
ALG5 (UniProt Q9Y673)	0.039	0.019	-0.001	0.049	-0.055	0.035	0.059	0.025	0.01	0.02
AASDH (UniProt Q4L235)	-0.001	0.024	-0.043	-0.056	0.179	0.094	0.103	0.149	0.033	0.09
BECN1 (UniProt Q14457)	-0.04	0.029	0	0.04	0.015	0.055	-0.01	-0.024	-0.018	-0.012
APLP2 (UniProt Q06481)	0.088	-0.043	-0.003	-0.009	-0.053	-0.033	0.011	0.018	-0.041	-0.04
ATP5ME (UniProt P56385)	0.036	-0.037	0.031	0.011	-0.035	-0.003	-0.041	-0.041	0.027	0.007
ATP6V0A2 (UniProt Q9Y487)	0.021	0.016	0.006	-0.013	0.024	0.026	0.014	0.014	0.02	0.008
ACAP2 (UniProt Q15057)	-0.046	0	-0.038	0.033	0	0.046	0.057	-0.04	0.028	0

Target	log2 fold change [1]	log2 fold change [2]	log2 fold change [3]	log2 fold change [4]	log2 fold change [5]	log2 fold change [6]	log2 fold change [7]	log2 fold change [8]	log2 fold change [9]	log2 fold change [10]
ARAF (UniProt P10398)	0.063	-0.049	-0.069	-0.007	0.003	0.064	0.123	0.019	0.029	0.074
BOP1 (UniProt Q14137)	-0.06	0.007	0.015	0.023	0.162	0.047	-0.006	0.055	0.09	-0.054
BAIAP2 (UniProt Q9UQB8)	-0.019	0.01	0.007	-0.012	0.041	0.021	0.068	0.048	0.029	0.048
ADRM1 (UniProt Q16186)	0.067	0.009	-0.013	0.024	0.104	-0.022	-0.028	0.01	0.034	-0.021
ADD3 isoform 2 (UniProt Q9UEY8)	0.034	-0.021	-0.08	-0.017	-0.029	0.059	0.014	-0.017		
BRK1 isoform 2 (UniProt Q8WUW1)	-0.055	-0.076	0.103	0.069	-0.02	0.044	-0.004	0.002	0.022	0.032
ARFGEF1 (UniProt Q9Y6D6)	-0.03	-0.013	-0.014	0	-0.042	0.035	0.041	0.155	0.029	-0.015
BST2 (UniProt Q10589)	0.059	0.014	-0.003	-0.011	0.023	0	-0.029	-0.095	0.053	-0.097
ATG4B isoform 2 (UniProt Q9Y4P1)	-0.046	-0.287	0.218	-0.072	0.132	0.087	-0.02	0.031	0.126	0.126
ADK (UniProt P55263)	0.03	-0.027	0	-0.011	-0.04	-0.013	-0.046	0.106	-0.076	-0.026
BAIAP2 isoform 4 (UniProt Q9UQB8)	0.034									
ANKRD29 (UniProt Q8N6D5)	0.046	0.022	0.027	-0.035	0.371	-0.064	-0.031	-0.073	0.247	-0.124
BUB1B isoform 3 (UniProt O60566)	0.004	-0.031	0.059	-0.014	0.087	0.058	0.14	0.043	0.118	0.034
ACTR1B (UniProt P42025)	-0.056	-0.124	0.001	-0.003	-0.134	-0.029	-0.022	-0.009	0.006	0.031
BCL9L (UniProt Q86UU0)	-0.046	-0.012	0.005	-0.033	-0.033	-0.037	-0.014	-0.029	0.043	-0.001
